# Results reported in PubChem BioAssay (NCATS).
# Results filed as inconclusive are left out. Values without a mark were called inactive. Calls of active or inactive are those of the source. Calls follow the shape of the dose curve; as a rule, active = well fitted inhibition curve with a large enough effect; inconclusive = small, poorly fitted or top-dose-only effect; inactive = flat fitted curve, though single readings scatter.
# Assay: P-glycoprotein substrates identified in KB-8-5-11 adenocarcinoma cell line, qHTS therapeutic library screen (AID 1346987); also: nearly all actives have a fitted effect of over 65% in size
# Conditions: KB-8-5-11 (P-gp overexpressing) viability, CellTiter-Glo, 72 h; series mostly up to 44.5 µM; activity change, negative = cytotoxicity: at the top concentration
# How it was run: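 KB-8-5-11, a colchicine-selected P-gp-overexpressing KB-3-1 subline, was grown without colchicine for the assay. Cells were seeded at 500 cells/well, dosed in concentration-response and incubated 72 h at 37 degree C, 5% CO2. Viability was read by CellTiter-Glo luminescence.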
# % is scaled to controls: 0 for no effect and ±100 for the full control effect; potency is read from the fitted curve at half-maximal effect.
Compound,"activity change, negative = cytotoxicity",outcome,Potency
O=C1NC(=O)C(=Cc2ccc(-c3ccc(F)cc3)o2)S1,4.76%,,
COc1ccc(C2Sc3ccccc3N(CCN(C)C)C(=O)C2OC(C)=O)cc1 (stereo not given),,inactive,
Clc1cc(Cl)cc(CNc2ncncc2-c2ccc3c(c2)OCO3)c1,,,13.2 µM (active)
CC(=O)OC1C(C)OC(Oc2c(-c3ccc(O)cc3)oc3cc(O)cc(O)c3c2=O)C(O)C1OC(C)=O (stereo not given),,inactive,
Cc1ccccc1C(C(=O)NC1CCCCC1)N(C(=O)Cn1ccnc1C)c1cccc(F)c1 (stereo not given),,,inactive
N#CC1(c2ccc(NC(=O)c3cccnc3NCc3ccncc3)cc2)CCCC1,-29.1%,,
O=C(O)[C@H]1O[C@H](Oc2cc3oc(-c4ccccc4)cc(=O)c3c(O)c2O)[C@H](O)[C@@H](O)[C@H]1O,9.52%,,
O=C(NOCC(O)CO)c1cc(Br)c(F)c(F)c1Nc1ccc(I)cc1F (stereo not given),-21.3%,,
CCc1ccc(OCc2ccccc2C(=O)Nc2ccc3nc(C)cc(N)c3c2)cc1,,,7.43 µM (active)
COc1cc2nc(-c3ccc(N4CCN(C)CC4)cc3)nc(NCCN3CCOCC3)c2cc1OC,,,7.31 µM (active)
O=C(CCc1ccc(O)cc1)c1c(O)cc(O)cc1O[C@@H]1O[C@H](CO)[C@H](O)[C@H](O)[C@H]1O,-11%,,
CC(C)C[C@H](CC(=O)O)C(=O)N[C@@H](Cc1c[nH]c2ccccc12)C(=O)N[C@@H](C)c1ccccc1,5.46%,,
O=C(O)c1cc(-c2ccccc2)nc2ccccc12,,,inactive
Cc1nnc(C(C)C)n1C1C[C@H]2CC[C@@H](C1)N2CC[C@H](NC(=O)C1CCC(F)(F)CC1)c1ccccc1 (stereo not given in full),2.52%,,
O=C(OCC#CCSc1nnc(-c2cccc3ccccc23)o1)c1cc2ccccc2s1,5.09%,,
O=C(O)C(O)Cc1ccc(O)c(O)c1 (stereo not given),7.85%,,
CC#CCn1c(N2CCC[C@@H](N)C2)nc2c1c(=O)n(Cc1nc(C)c3ccccc3n1)c(=O)n2C,5.35%,,
O=C1NC(=O)C(=Cc2ccc3nccnc3c2)S1,-6.84% [at 17.3 µM],,
CC(C)C(C)C=CC(C)C1CCC2C3=CC=C4CC(O)CCC4(C)C3CCC21C (stereo not given),,inactive,
Cc1ccn(-c2ccc(-c3ncco3)cc2)c(=O)c1-c1ccc2nc(N)ncc2c1,,,inactive
NC1=N[C@@]2(c3cc(NC(=O)c4ccc(F)cn4)ccc3F)COC[C@@H]2CS1,-0.951%,,
CC(C)(Cc1ccc2ccccc2c1)NC[C@@H](O)COc1cccc(Cl)c1C#N,4.88%,,
C[C@@H]1CCN(C(=O)CC#N)C[C@H]1N(C)c1ncnc2[nH]ccc12,-10.4%,,
CCC(=O)O[C@]1(C(=O)CO)CC[C@H]2[C@@H]3CCC4=CC(=O)CC[C@]4(C)[C@@H]3CC[C@@]21C,0.984%,,
Cc1[nH]c(C=C2C(=O)Nc3ccc(S(=O)(=O)Cc4c(Cl)cccc4Cl)cc32)c(C)c1C(=O)N1CCC[C@H]1CN1CCCC1,3.82%,,
